Sampled rows, rich in hits. Any-hit rate of the full collection: about 0.81%.
BCLXL inh: inhibitors of human Bcl-xL, primary screen, biochemical, fluorescence polarization, HTS | Bcl-2-like protein 1 (Homo sapiens), Q07817 | GST-Bcl-xL / FITC-Bim BH3 peptide fluorescence polarization | inhibition, % at 10.9 µM | 320,000 compounds, 0.7% hits;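 active = inhibition above the mean of all tested compounds plus 3 SD, cutoff set per campaign, cut at about 30% in these data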;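 note: 0% = DMSO wells and 100% = unlabeled Bim-BH3 peptide competitor; inhibitors lower millipolarization by displacing the labeled peptide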
Bcl-2 Bim block: inhibitors of Bim-Bcl-2 binding, primary screen, biochemical, multiplexed, human Bcl-2 family; Apoptosis regulator Bcl-2 (Homo sapiens), P10415; Bead-based flow cytometry, Bim peptide-Bcl-2 binding; inhibition, % at 10 µM; 190,000 compounds, 0.06% hits; AID 950, 2007; in the data active = inhibition above about 40%;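 note: 0% = no compound wells with probe peptide and 100% = reference peptide inhibitor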
Bcl-XL Bim block: inhibitors of Bim-Bcl-XL binding, primary screen, biochemical, multiplexed, bead flow cytometry, human Bcl-XL | inhibition, % at 10 µM | AID 1007, 2008 | 190,000 compounds, 0.04% hits | Bim peptide-Bcl-XL binding, fluorescence
Bim-Bcl-W: inhibitors of Bim binding to Bcl-W, primary screen, biochemical, multiplexed, bead-based flow cytometry. Bcl-2-like protein 2 (Homo sapiens), Q92843. Bim peptide-Bcl-W binding. inhibition, % at 10 µM. 190,000 compounds, 0.02% hits;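 note: 0% = bound tracer without compound and 100% = peptide blocker; higher means less fluorescent Bim peptide bound to Bcl-W beads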
Target sequence (Q92843 whole entry, looked up): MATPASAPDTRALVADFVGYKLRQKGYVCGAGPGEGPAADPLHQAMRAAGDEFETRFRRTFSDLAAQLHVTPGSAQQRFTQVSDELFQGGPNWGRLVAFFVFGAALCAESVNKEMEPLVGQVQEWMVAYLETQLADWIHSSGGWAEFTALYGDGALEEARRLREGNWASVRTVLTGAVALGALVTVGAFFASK
Bim-Bfl-1: inhibitors of Bim binding to Bfl-1, primary screen, biochemical, multiplexed, bead-based flow cytometry | Bcl-2-related protein A1 (Homo sapiens), Q16548 | Bim-Bfl-1 binding inhibition | inhibition, % at 10 µM | 190,000 compounds, 0.12% hits | AID 1008, 2008;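 note: 0% = wells without compound plus tracer and 100% = blocker peptide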
Target sequence (Q16548 whole entry, looked up): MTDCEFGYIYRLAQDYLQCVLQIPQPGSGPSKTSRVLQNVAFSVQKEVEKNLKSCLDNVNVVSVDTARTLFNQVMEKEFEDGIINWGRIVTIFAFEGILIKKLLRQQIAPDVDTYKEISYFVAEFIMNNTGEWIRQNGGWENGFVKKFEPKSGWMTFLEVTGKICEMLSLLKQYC
Bim-Bcl-B: inhibitors of Bim-Bcl-B binding, primary screen, biochemical, multiplexed, human Bcl-2 family | bead-based flow cytometry, Bim peptide-Bcl-B binding | 190,000 compounds, 0.073% hits | Bcl-2-like protein 10 (Homo sapiens), Q9HD36 | inhibition, % at 10 µM | AID 951, 2007;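 note: 0% = tracer peptide without compound and 100% = reference inhibitor peptide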
Target sequence (Q9HD36 whole entry, looked up): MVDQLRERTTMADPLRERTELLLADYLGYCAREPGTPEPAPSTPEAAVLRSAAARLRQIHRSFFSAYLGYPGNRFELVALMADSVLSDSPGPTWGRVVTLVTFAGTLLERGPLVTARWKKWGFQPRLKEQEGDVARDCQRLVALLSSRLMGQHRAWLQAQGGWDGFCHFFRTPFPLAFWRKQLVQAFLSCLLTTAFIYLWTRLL
Starred values were filed as active, the others as inactive; . = not tested or not shown. Cut-off read from the data, not from the text of the source, unless noted: active = inhibition above about 40%.

SMILES	BCLXL inh	Bcl-2 Bim block	Bcl-XL Bim block	Bim-Bcl-W	Bim-Bfl-1	Bim-Bcl-B
O=C(O)C1Nc2ccc(Br)cc2C2C=CCC12 (configuration not stated)	79*	.	.	.	.	.
O=C(O)c1cc(S(=O)(=O)N2CCOCC2)c[nH]1	3	.	.	.	.	.
CCCCC1OC2(C)OC(=N)C1(C#N)C(C#N)(C#N)C2c1ccccc1 (configuration not stated)	21	-6	-13	-6	-13	-14
COc1cc(-c2cc(-c3ccc(O)cc3)nc(N)c2C#N)ccc1O	1	0	17	12	1	11
Cc1cc(C(=O)COc2ccccc2C(N)=O)c(C)n1C	-1	2	-3	1	-3	0
CCOc1ccc(C2C=C(c3ccccc3)Nc3ncnn32)cc1 (configuration not stated)	46*	0	-1	0	-4	0
COc1ccc(C2C3=C(CCCC3=O)N(CC(=O)O)C3=C2C(=O)CCC3)cc1Cl	15	.	.	.	.	.
COc1ccc(C(=O)N/N=C(\C)c2ccc3c(c2)C2C=CCC2C(c2ccccc2)N3)cc1 (configuration not stated)	30	16	4	14	24	4
N#C/C(=C\c1cccs1)C(=O)Nc1ccccn1	55*	.	.	.	.	.
CC(C(=O)Nc1ccc(C(=O)O)c(O)c1)N1C(=O)/C(=C\c2ccco2)SC1=S (configuration not stated)	47*	.	.	.	.	.
CCOC(=O)C1=C(C)NC(C)=C(C(=O)OCC)C1C(=O)OCC(=O)NC(C)C	6	-6	-9	0	-16	-10
O=C1C2=C(SCCS2)C(=O)N1CCCO	87*	-1	-2	2	0	0
CC(C)N(C(=O)Nc1ccc2nsnc2c1)C(C)C	52*	-2	-3	-3	-13	-11
Cc1cccc(N=C2NC(=O)/C(=C/C=C/c3ccco3)S2)c1	-10	9	-7	-2	8	-14
Cc1nn(-c2ccc(Br)cc2)c(=O)c2ccccc12	31*	.	.	.	.	.
CC(C)(C)c1cc[n+](-c2[nH]c(=O)sc2/C=N/N=C(\[O-])c2cccnc2)cc1	2	.	.	.	.	.
Cc1cc(C)c[n+](-c2[nH]c(=O)sc2/C=N/NC([S-])=Nc2ccccc2)c1	129*	-11	-10	-8	-10	-18
CN(CC(=O)Nc1cccc(F)c1)C(=O)c1cc([N+](=O)[O-])ccc1N1CCCCC1	-5	.	.	.	.	.
CN1CCc2c(sc(/N=C/c3cccs3)c2C(N)=O)C1	28	0	0	1	1	2
Nc1ccc2c(c1)C/C(=C/c1ccco1)C2=O	60*	4	-5	2	10	-9
O=C(COC(=O)COc1ccc(Cl)cc1)Nc1ccc(N2CCOCC2)cc1	0	-1	-1	1	-4	0
Cc1cc(Cl)ccc1NC(=O)CCN1C(=O)NC(C)(C)C1=O	-1	.	.	.	.	.
COc1ccccc1C(CNC(=O)c1ccc(OCc2c(C)noc2C)cc1)N1CCCC1 (configuration not stated)	5	.	.	.	.	.
CC(NS(=O)(=O)c1ccc(Cl)cc1)C(=O)NCCC1=CCCCC1 (configuration not stated)	6	-6	-4	-3	-5	-6
COc1cc(/C=C2/C(=N)N3C(SC)=NSC3=NC2=O)ccc1OC(=O)c1ccco1	-5	.	.	.	.	.
SMILES	BCLXL inh	Bcl-2 Bim block	Bcl-XL Bim block	Bim-Bcl-W	Bim-Bfl-1	Bim-Bcl-B
COc1ccc(CCNS(=O)(=O)c2ccc(Cl)cc2)cc1OC	-3	.	.	.	.	.
C=CCC1C=C(C)CC(CC=C)N1 (configuration not stated)	6	1	0	1	-2	-4
CCC(=O)OC1(C)C(=O)C=C2C=C(CCCC(=O)OC)OC=C2C1=O (configuration not stated)	70*	.	.	.	.	.
CC1CCN(Cc2c(O)ccc3c2O/C(=C\c2ccco2)C3=O)CC1	123*	6	0	2	25	-12
O=c1ccc2cc3c4c(c2o1)CCCN4CCC3	97*	3	6	11	8	21
CN(C)CCCNc1c2ccccc2nc2ccccc12	14	.	.	.	.	.
Cc1c(Cl)cnc(NC(=O)COC(=O)[C@H](C)NC(=O)c2ccccc2)c1Cl	32*	.	.	.	.	.
CCN(CC(=O)Nc1cccc(C#N)c1)CC(=O)Nc1cccc(OC)c1	1	-3	-2	-5	-2	-3
O=C1c2cccc3c(N4CCCCC4)ccc(c23)C(=O)N1c1ccc(O)cc1	54*	0	2	5	-2	-10
COCc1cc(=O)n2[nH]c(SCc3ccccc3)nc2n1	31*	-9	0	2	-14	-7
CC1(OC(=O)C2CCCC2)C(=O)C=C2C=C(c3ccsc3)N(Cc3ccco3)C=C2C1=O (configuration not stated)	34*	.	.	.	.	.
O=C(O)C1Nc2c(Cl)cc(Cl)c(Cl)c2C2C=CCC12 (configuration not stated)	65*	.	.	.	.	.
COc1nnc(-c2ccc(C)c(S(=O)(=O)NC(C)(C)CO)c2)c2ccccc12	6	.	.	.	.	.
CCC(C)(C(=O)NC1CCCCC1)N(C)C(=O)c1ccccn1 (configuration not stated)	52*	0	-4	-4	-2	-6
Cn1c(=O)c(C(=O)Nc2ccccc2S(N)(=O)=O)c(O)c2ccccc21	34*	.	.	.	.	.
N#C/C(=C\c1ccccc1)C(=O)Nc1ccccn1	-1	.	.	.	.	.
COCC(C)NC(=O)C(C)N1c2cccc3cccc(c23)S1(=O)=O (configuration not stated)	-7	.	.	.	.	.
OCCCNC(=S)Nc1ccc2nc(-c3ccccn3)c(-c3ccccn3)nc2c1	46*	-1	-14	5	-8	-10
O=C(O)CCCNc1cc(N2CCC3(CC2)OCCO3)c2noc3c2c1C(=O)c1ccccc1-3	71*	23	26	37	42*	5
CSC1=NSC2=NC(=O)/C(=C/c3coc4ccccc4c3=O)C(=N)N12	44*	18	19	18	9	12
CC1(C)CC(=O)C(C=Nc2cccnc2)=C(O)C1	8	-1	-2	-6	-3	-8
CCOC(=O)c1c(C)[nH]c(C2=NNC(=Nc3ccccc3)SC2)c1C	.	-4	-8	-5	2	-11
CN(c1ncc(C(F)(F)F)cc1Cl)N1C(=O)c2cccc([N+](=O)[O-])c2C1=O	5	-2	4	-1	-2	3

From PubChem
